Z-score and composite z-score data for twelve compounds are collected here from PubChem BioAssay.

Assay [1] is described as follows: HepG2 liver cancer cell viability effects, profiling panel, resazurin fluorescence, 24 h, PK04 Diversity Set (AID 1172). Also: test concentration not given here. The following applies: higher = more signal.
Assay [2] is described as follows: basal S. cerevisiae growth modulation, no modifier, primary screen, OD600, strain BY4716, 24 h, basal condition (AID 1173). The following applies: OD600, 24 h, higher = more signal, called active from +8 up or from −8 down.
Assay [3] can be described thus: MM1S myeloma cell viability, profiling panel, resazurin fluorescence, basal, 24 h, PK04 Diversity Set (AID 1174).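 Also: MM1S multiple myeloma cell line; test concentration not given here.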 The following applies: higher = more signal, called active from +8 up or from −8 down. (Resazurin is reduced to fluorescent resorufin, in cell work by metabolically active cells.)
Assay [4] deals with Dihydroorotate dehydrogenase (quinone), mitochondrial (Plasmodium falciparum (isolate 3D7)) (UniProt Q08210). The assay can be described thus: PfDHODH enzyme inhibitors, primary screen, biochemical, C-terminal His tag, absorbance 600 nm (AID 1175).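 Also: recombinant parasite enzyme with a five histidine tag at its C terminus; test concentration not given here.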 Conditions: DCIP absorbance 600 nm, higher = more signal, called active from +8 up or from −8 down.
Sequence of Dihydroorotate dehydrogenase (quinone), mitochondrial (Plasmodium falciparum (isolate 3D7)) (Q08210 whole entry, looked up): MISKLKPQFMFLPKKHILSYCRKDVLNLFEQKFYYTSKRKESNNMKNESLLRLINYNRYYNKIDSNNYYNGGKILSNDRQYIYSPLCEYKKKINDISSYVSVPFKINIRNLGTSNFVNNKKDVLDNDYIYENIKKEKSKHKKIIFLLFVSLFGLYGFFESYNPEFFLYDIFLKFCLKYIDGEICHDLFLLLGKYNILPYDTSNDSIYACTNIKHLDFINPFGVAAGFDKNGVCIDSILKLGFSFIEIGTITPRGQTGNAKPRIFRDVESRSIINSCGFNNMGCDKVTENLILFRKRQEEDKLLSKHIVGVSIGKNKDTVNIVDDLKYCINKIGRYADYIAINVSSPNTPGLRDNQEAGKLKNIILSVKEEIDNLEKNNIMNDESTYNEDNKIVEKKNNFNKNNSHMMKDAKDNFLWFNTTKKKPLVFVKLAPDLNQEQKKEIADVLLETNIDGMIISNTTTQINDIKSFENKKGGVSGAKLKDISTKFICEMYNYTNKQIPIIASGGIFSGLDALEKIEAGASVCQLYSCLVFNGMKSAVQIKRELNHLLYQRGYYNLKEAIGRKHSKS
Assay [5] is described as follows: P. aeruginosa biofilm formation inhibitors, primary screen, strain PAO1, LB-PBS medium, absorbance 600 nm (AID 1176). Also: test concentration not given here. The following applies: P. aeruginosa PAO1 growth/biofilm, A600, 12 h; higher = more signal.
The nature of assay [6]: S. cerevisiae RM11-1a growth modifiers, primary screen, strain RM11-1a, OD600, basal, 24 h (AID 1177).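 Also: cultures grown under basal conditions with no added stressor; test concentration not given here.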 The following applies: OD600, 24 h, higher = more signal, called active from +8 up or from −8 down.
The nature of assay [7]: E. coli acrAB mutant growth effects, primary screen, E. coli filamentation inducers, strain DRC39, OD650, 24 h (AID 1178).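 Also: growth measured as culture turbidity by optical density at 650 nm; test concentration not given here.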 Conditions: higher = more signal, called active from +8 up or from −8 down.
A short description of assay [8]: E. coli acrAB mutant growth effects, primary screen, E. coli filamentation inducers, strain DRC39, OD650, 48 h (AID 1179).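 Also: screen aims at cell division blockers that make cells filament.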 Conditions: E. coli DRC39 delta-acrAB growth, higher = more signal, called active from +8 up or from −8 down.
Assay [9] can be described thus: RPMI8226 myeloma cell viability, profiling panel, resazurin fluorescence, basal, 24 h, PK04 Diversity Set (AID 1180).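 Also: RPMI8826 multiple myeloma cell line at 5000 cells per well; test concentration not given here.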 Conditions: higher = more signal.
The target of assay [10] is E3 ubiquitin-protein ligase XIAP (Homo sapiens) (UniProt P98170). Kind of assay: XIAP binders, primary screen, biophysical, small-molecule microarray, fluorescence 635 nm (AID 1181).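 Also: score merges 667 nm emission and signal to noise over triplicate slides.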 The following applies: small-molecule microarray binding, higher = more signal.
Sequence of E3 ubiquitin-protein ligase XIAP (Homo sapiens) (P98170 whole entry, looked up): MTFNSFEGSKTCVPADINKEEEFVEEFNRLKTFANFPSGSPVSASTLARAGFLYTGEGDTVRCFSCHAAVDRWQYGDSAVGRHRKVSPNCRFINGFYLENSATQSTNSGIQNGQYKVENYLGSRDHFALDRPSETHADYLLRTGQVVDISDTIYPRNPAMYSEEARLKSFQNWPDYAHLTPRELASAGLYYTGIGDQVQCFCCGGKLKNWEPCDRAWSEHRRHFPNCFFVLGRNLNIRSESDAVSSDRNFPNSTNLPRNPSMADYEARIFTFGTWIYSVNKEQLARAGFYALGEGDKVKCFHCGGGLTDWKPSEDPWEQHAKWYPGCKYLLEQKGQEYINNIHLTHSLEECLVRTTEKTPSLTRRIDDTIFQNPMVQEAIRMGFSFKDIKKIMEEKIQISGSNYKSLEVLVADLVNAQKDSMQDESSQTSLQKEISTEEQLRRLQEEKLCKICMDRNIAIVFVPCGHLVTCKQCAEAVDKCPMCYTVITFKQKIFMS

Active and inactive are the calls of the source. Unless noted, no rule for the calls is given here.

Regarding `O=C1O[C@H](c2ccccc2)[C@H](c2ccccc2)N2[C@H]1[C@@H](C(=O)N1CCN(c3ncccn3)CC1)[C@]1(C(=O)Nc3ccc(C#CC4=CCCCC4)cc31)[C@H]2c1ccccc1OCCO`, the z-score was -0.476 in assay [1]; 1.4 (inactive) in assay [2]; -1.49 (inactive) in assay [3]; 1.78 (inactive) in assay [5]; 1.29 (inactive) in assay [6]; -0.873 (inactive) in assay [7]. The z-score in assay [8] is -1.05 (inactive); in [9], -1.77. In addition, the composite z-score in assay [4] is -0.0965 (inactive); in assay [10] it was 0.0547.

Turning to `O=C1NC(=O)C2C1C=CC(C(O)c1ccc(-c3ccccc3)s1)N2Nc1ccc(Cl)cc1Cl` (stereo not given), the z-score was -3.58 in assay [1]; -1.99 (inactive) in assay [2]; -1.69 (inactive) in [3]; 2.64 (inactive) in assay [5]; 0.856 (inactive) in [6]; 0.457 (inactive) in assay [7]. Further, the z-score is -1.2 (inactive) in assay [8] and -1.75 in assay [9]. The composite z-score in assay [4] is 0.0414 (inactive); in [10], 0.849.

In the case of `O=C1C2C=CC(C(O)C=Cc3ccc([N+](=O)[O-])cc3)N(Nc3ccccc3F)C2C(=O)N1c1ccccc1` (stereo not given), the z-score in assay [1] was -0.964; in [2] it was 2.18 (inactive); in [3], -0.747 (inactive); in [5] it was 1.58 (inactive); in assay [6] it was 1.6 (inactive); in assay [7], -0.388 (inactive). In addition, the z-score in assay [8] was -0.138 (inactive); in [9], -0.381. Moreover, the composite z-score in assay [4] was 1.06 (inactive); in assay [10], 0.0101.

For `C=CCNC(=O)[C@H]1[C@@H]2C(=O)O[C@@H](c3ccccc3)[C@@H](c3ccccc3)N2[C@@H](c2ccc(OCCO)cc2)[C@]12C(=O)Nc1ccc(C#CCC(C(=O)OC)C(=O)OC)cc12`, the z-score in assay [1] was 0.47; in assay [2], 1.62 (inactive); in [3], -0.447 (inactive); in [5], 2.63 (inactive); in assay [6], 2.22 (inactive); in [7], 0.634 (inactive). The z-score in assay [8] is -0.115 (inactive); in [9], -2.64. Further, the composite z-score in assay [4] is 0.26 (inactive); in assay [10], 0.0975.

For the compound `COc1ccc([Si](C)(C)[C@H]2[C@H](CCn3cc([C@H](O)c4ccccc4)nn3)O[C@@]3(C(=O)N(C)c4ccccc43)[C@@H]2C)cc1`, the z-score in assay [1] is 0.894; in assay [2], 0.0785 (inactive); in assay [3], -0.722 (inactive); in assay [5], 0.92 (inactive); in [6], 1.01 (inactive); in assay [7], 0.445 (inactive). For the same compound, the results for the z-score in [8] and in assay [9] were 0.416 (inactive) and -0.568, respectively. For the same compound, the composite z-score was -0.778 (inactive) in [4] and 0.393 in assay [10].

Consider `CC(C)C(=C=CC[C@H](O)c1ccc(CO)o1)CCO`, for which the z-score in assay [1] was -0.0202; in assay [2], -1.56 (inactive); in assay [3], -0.159 (inactive); in assay [5], 0.0356 (inactive); in [6], -0.132 (inactive); in assay [7], -0.706 (inactive). Also, the z-score in assay [8] was -0.741 (inactive); in [9], 0.152. Also, the composite z-score was -2.12 (inactive) in [4] and 0.102 in assay [10].

In the case of `CN(C)C(=O)[C@]1(Cc2ccccc2)N=C(c2ccc(OCCCO)cc2)O[C@@H]1c1ccccc1N=[N+]=[N-]`, the z-score in [1] was -0.274; in [2], -1.43 (inactive); in assay [3], -2.64 (inactive); in assay [5], -0.0837 (inactive); in [6], 1.29 (inactive); in assay [7], 0.349 (inactive). Also, the z-score in assay [8] is 0.908 (inactive); in assay [9] it was -2.58. In addition, the composite z-score is 0.9 (inactive) in [4] and 0.237 in [10].

For the compound `O=C(CS)NCCCCCNC(=O)[C@H]1C[C@H]2C(=O)NCC(=O)N2[C@H]1c1ccc(O)cc1`, the z-score was 1.33 in assay [1]; -0.208 (inactive) in [2]; 1.5 (inactive) in [3]; -0.832 (inactive) in assay [5]; -1.3 (inactive) in [6]; 0.268 (inactive) in assay [7]. Further, the z-score in [8] is 0.0249 (inactive); in assay [9] it was 1.21. Further, the composite z-score in assay [4] is -0.522 (inactive); in assay [10], 0.0621.

In the case of `Cc1ccc(S[C@]2(C(=O)O)CC(=O)N(C(C)C)[C@@H]2c2ccc(CO)cc2)cc1`, the z-score was 0.0469 in assay [1]; -1.45 (inactive) in assay [2]; 0.359 (inactive) in [3]; 1.02 (inactive) in assay [5]; -1.33 (inactive) in assay [6]; 1.44 (inactive) in assay [7]. Moreover, the z-score is 1.93 (inactive) in assay [8] and 0.376 in assay [9]. In addition, the composite z-score in assay [4] is -0.896 (inactive); in [10], -0.0962.

As for `C[N+](C)(C)CCCC[C@@H]1NC(=O)[C@H]2C[C@@H](C(=O)NCCCCCCNC(=O)CS)[C@@H](c3ccc(O)cc3)N2C1=O`, the z-score was -0.935 in [1]; 0.123 (inactive) in assay [2]; -0.476 (inactive) in [3]; -0.0059 (inactive) in [5]; -0.0807 (inactive) in [6]; 0.0109 (inactive) in [7]. The z-score was -0.643 (inactive) in assay [8] and -0.862 in assay [9]. In addition, the results for the composite z-score in assay [4] and in [10] were 0.0966 (inactive) and -0.0272, respectively.

As to `COc1ccc([Si](C)(C)[C@@H]2[C@@H](CCn3cc([C@H](O)c4ccccc4)nn3)O[C@]3(C(=O)N(Cc4cccc(N5CCC5=O)c4)c4ccccc43)[C@H]2C)cc1`, the z-score in [1] was 0.736; in assay [2] it was -0.0294 (inactive); in assay [3], -0.939 (inactive); in assay [5] it was 2.05 (inactive); in assay [6], 1.01 (inactive); in assay [7] it was 0.603 (inactive). Moreover, the values for the z-score in assay [8] and in [9] were 0.127 (inactive) and 0.123, respectively. The composite z-score is 0.219 (inactive) in [4] and 0.0345 in assay [10].

Turning to `[N-]=[N+]=NCc1ccccc1[C@@H]1OC(c2ccc(OCCCO)cc2)=N[C@]1(CCS(=O)(=O)c1ccccc1)C(N)=O`, the z-score in assay [1] is -0.493; in assay [2], -0.583 (inactive); in assay [3] it was -0.163 (inactive); in assay [5], -0.651 (inactive); in [6], 0.573 (inactive); in assay [7] it was 0.0745 (inactive). Besides, the z-score is 0.859 (inactive) in assay [8] and 0.0529 in assay [9]. For the same compound, the composite z-score in [4] was -0.449 (inactive); in assay [10], 0.243.
